# Assay results as given in PMC9838217, “Structure of SALL4 zinc finger domain reveals link between AT-rich DNA binding and Okihiro syndrome”.
# Where a chain is given by its changes, count along the chain named.
# Biological target: T1, SALL4 ZFC4 WT (HT-SELEX) (Mus musculus, UniProt Q8BX22 870-940)
# T1 sequence: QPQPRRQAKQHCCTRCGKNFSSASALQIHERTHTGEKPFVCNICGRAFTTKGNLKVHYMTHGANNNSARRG
# Test: HT-SELEX; high values mean tight binding
# Conditions: protein: recombinant; vector His6-GST; dsDNA, one strand shown
# Method in brief: (§1)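 Binding signal is expressed as fold change in each canonical k-mer's read fraction over the initial random library. To obtain it, 1 µg of purified recombinant mouse SALL4 zinc finger cluster 4 (residues 870–940) was incubated for 10 min at room temperature with library DNA (1.5 µg first cycle, 200 ng later cycles) in 100 µl of 10 mM Tris–HCl pH 7.5, 50 mM NaCl, poly(dI-dC) and DTT. Ni2+ bead-captured complexes went through washing, PCR amplification and reselection for up to 6 cycles, in triplicate, before MiSeq sequencing and scanning for 6-mers.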
row,Sequence,binding signal [fold-change vs cycle 0]
1,GGATTA,1.49 ± 0.0733
2,GCGTTA,0.54 ± 0.0741
3,GGTGGA,0.462 ± 0.0279
4,TCCCAA,0.743 ± 0.0235
5,AGTACG,0.724 ± 0.0595
6,CCCTGA,0.494 ± 0.0131
7,GGGGAA,0.462 ± 0.0251
8,CATCGA,0.706 ± 0.0155
9,CTTGGA,0.806 ± 0.0506
10,GAGACC,0.414 ± 0.0124
11,CTTAGA,1.28 ± 0.0284
12,AAAACA,1.61 ± 0.0773
13,CCTCCA,0.517 ± 0.0262
14,CCTAGG,0.46 ± 0.0474
15,ACAGTC,0.718 ± 0.0285
16,ACACCC,0.416 ± 0.0284
17,ACGCTA,0.566 ± 0.0296
18,CACTCA,0.83 ± 0.0249
19,AACATT,1.95 ± 0.0486
20,CTCTGC,0.35 ± 0.0408

row,Sequence,binding signal [fold-change vs cycle 0]
1,CTTATA,2.43 ± 0.156
2,AGGAAT,1.52 ± 0.0788
3,CAAGGA,0.866 ± 0.0298
4,GGAGCA,0.352 ± 0.0189
5,TAAACA,1.9 ± 0.127
6,CCAAGG,0.457 ± 0.0202
7,ATCAAA,1.96 ± 0.105
8,AAAGTT,1.85 ± 0.124
9,ATCTAA,2.02 ± 0.105
10,CCTCAA,0.759 ± 0.0289
11,GCTCAA,0.548 ± 0.03
12,ATCACG,0.751 ± 0.0409
13,ATGAGC,0.659 ± 0.0207
14,CCCTCA,0.502 ± 0.0184
15,AACAAG,1.28 ± 0.0479
16,ACAGAG,0.763 ± 0.0507
17,AGCCAA,0.49 ± 0.0194
18,ATAATG,2.28 ± 0.148
19,CTGTTC,0.771 ± 0.0432
20,AAAGCA,1.06 ± 0.0392

# Biological target: T2, SALL4 ZFC4 R900W (HT-SELEX) (Mus musculus, UniProt Q8BX22 870-940, R900W)
# T2 sequence: T1 sequence with R31W
# Test: HT-SELEX; high values mean tight binding
# Conditions: protein: recombinant; vector His6-GST; dsDNA, one strand shown
# Method in brief: as §1
row,Sequence,binding signal [fold-change vs cycle 0]
1,GGATTA,1.47 ± 0.0516
2,GCGTTA,0.582 ± 0.053
3,GGTGGA,0.536 ± 0.0251
4,TCCCAA,0.826 ± 0.0256
5,AGTACG,0.83 ± 0.0465
6,CCCTGA,0.574 ± 0.0156
7,GGGGAA,0.532 ± 0.0365
8,CATCGA,0.749 ± 0.0387
9,CTTGGA,0.948 ± 0.0291
10,GAGACC,0.5424 ± 0.00269
11,CTTAGA,1.45 ± 0.0641
12,AAAACA,1.67 ± 0.055
13,CCTCCA,0.603 ± 0.0398
14,CCTAGG,0.588 ± 0.0412
15,ACAGTC,0.8733 ± 0.00718
16,ACACCC,0.506 ± 0.0389
17,ACGCTA,0.638 ± 0.0194
18,CACTCA,0.928 ± 0.0236
19,AACATT,1.96 ± 0.0488
20,CTCTGC,0.396 ± 0.021

row,Sequence,binding signal [fold-change vs cycle 0]
1,CTTATA,2.09 ± 0.123
2,AGGAAT,1.63 ± 0.0707
3,CAAGGA,1.02 ± 0.0119
4,GGAGCA,0.423 ± 0.00792
5,TAAACA,1.91 ± 0.125
6,CCAAGG,0.535 ± 0.0059
7,ATCAAA,1.83 ± 0.114
8,AAAGTT,1.9 ± 0.107
9,ATCTAA,2.01 ± 0.101
10,CCTCAA,0.864 ± 0.0329
11,GCTCAA,0.644 ± 0.0305
12,ATCACG,0.856 ± 0.012
13,ATGAGC,0.736 ± 0.0172
14,CCCTCA,0.579 ± 0.0163
15,AACAAG,1.5 ± 0.0772
16,ACAGAG,0.916 ± 0.013
17,AGCCAA,0.55 ± 0.00629
18,ATAATG,2.02 ± 0.123
19,CTGTTC,0.893 ± 0.0123
20,AAAGCA,1.13 ± 0.0246

# Biological target: T3, SALL4 ZFC4 G921D (HT-SELEX) (Mus musculus, UniProt Q8BX22 870-940, G921D)
# T3 sequence: T1 sequence with G52D
# Test: HT-SELEX; high values mean tight binding
# Conditions: protein: recombinant; vector His6-GST; dsDNA, one strand shown
# Method in brief: as §1
row,Sequence,binding signal [fold-change vs cycle 0]
1,GGATTA,1.38 ± 0.0744
2,GCGTTA,0.668 ± 0.0435
3,GGTGGA,0.619 ± 0.0493
4,TCCCAA,0.872 ± 0.0393
5,AGTACG,0.871 ± 0.0406
6,CCCTGA,0.665 ± 0.0261
7,GGGGAA,0.614 ± 0.0545
8,CATCGA,0.854 ± 0.0254
9,CTTGGA,0.984 ± 0.0463
10,GAGACC,0.643 ± 0.0507
11,CTTAGA,1.36 ± 0.0933
12,AAAACA,1.55 ± 0.0435
13,CCTCCA,0.687 ± 0.0633
14,CCTAGG,0.669 ± 0.0278
15,ACAGTC,0.889 ± 0.0202
16,ACACCC,0.581 ± 0.0534
17,ACGCTA,0.754 ± 0.0468
18,CACTCA,0.995 ± 0.0233
19,AACATT,1.79 ± 0.136
20,CTCTGC,0.522 ± 0.0742

row,Sequence,binding signal [fold-change vs cycle 0]
1,CTTATA,1.82 ± 0.197
2,AGGAAT,1.49 ± 0.113
3,CAAGGA,1.01 ± 0.0394
4,GGAGCA,0.543 ± 0.05
5,TAAACA,1.73 ± 0.187
6,CCAAGG,0.642 ± 0.0371
7,ATCAAA,1.69 ± 0.154
8,AAAGTT,1.7 ± 0.189
9,ATCTAA,1.83 ± 0.191
10,CCTCAA,0.951 ± 0.0279
11,GCTCAA,0.763 ± 0.038
12,ATCACG,0.923 ± 0.0125
13,ATGAGC,0.836 ± 0.0347
14,CCCTCA,0.665 ± 0.0275
15,AACAAG,1.39 ± 0.0671
16,ACAGAG,0.96 ± 0.0385
17,AGCCAA,0.698 ± 0.0739
18,ATAATG,1.81 ± 0.182
19,CTGTTC,0.959 ± 0.0166
20,AAAGCA,1.14 ± 0.0213
